In PubChem BioAssay AID1486 (The Scripps Research Institute Molecular Screening Center, 2009) one finds inhibition data, which are given here for 95 molecules.

The structures appear in SMILES notation. About 2,400 (1.1%) of roughly 220,000 compounds were called active. The list comes from a sample in which actives are over-represented; it also holds similar structures and randomly drawn compounds. A number with no mark means an inactive call.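 How the source made its calls: active means inhibition above a per-campaign cutoff, the mean inhibition of all tested compounds plus 3 SD (cut at about 27% in these data); inactive means the rest.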

This assay can be described thus: parental Ba/F3 cell viability inhibition, counter-screen for JAK2V617F inhibitor project, murine pro-B, CellTiter-Glo luminescence (AID 1486).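 Further: 0% = DMSO wells and 100% = JAK Inhibitor I control wells.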 The following applies: CellTiter-Glo ATP luminescence, at 5.6 µM, active compounds read high. In general terms: Counterscreens check selectivity or assay interference.
A word on the inhibition: it is the change of the read-out against control, counted positive when it falls. With `CC(=O)Nc1ccc(/C=N/Nc2ccc(C(=O)c3c(C)cc4ccccn34)cc2[N+](=O)[O-])cc1`, the inhibition was -11.2%. `O=C(Nc1ccc2c(c1)OCCO2)c1cnccn1`: the inhibition is 4.31%.

`COc1ccc(C(=O)Nc2ccc(F)cc2F)cc1`: the inhibition was -0.96%. The result for `Cc1ccc2nc(Nc3ccccc3O)nc(-c3ccccc3)c2c1` reads 2.87%; that for `CC(C)(C)c1ccc(Oc2ccc(N)cc2)cc1`, 36.8% (active).

As to `CCCCNC(=O)OCCSCCS(=O)(=O)c1ccc(Cl)cc1`, the inhibition is -2.09%. The result for `COc1ccccc1C1C(C#N)=C(N)Oc2c1c(-c1ccccc1)nn2-c1ccccc1` (stereo not given) reads 4.31%; that for `CC(=O)c1cc(-c2ccccc2)n(CCC(=O)NC2CCCCCC2)c1C`, 1.01%. In the case of `CCN(C(=O)COC(=O)c1c(NC(C)=O)sc(C)c1C)C1CCS(=O)(=O)C1` (stereo not given), the inhibition was 8.25%. The result for `Cc1ccc(Oc2nc(-c3ccccn3)nc3ccccc23)cc1` reads -1.39%.

Take `COc1ccc(Nc2oc(-c3ccccc3Cl)nc2C#N)cc1`: the inhibition is 29.4% (active). Turning to `CS(=O)(=O)c1ccc2nnn(OCC(=O)Nc3cccc(C#N)c3)c2c1`, the inhibition is -2.77%. Consider `Cc1cc(C(=O)CSc2nc(N)cc(=O)[nH]2)c(C)n1Cc1ccco1`, for which the inhibition is 33.8% (active). As for `Clc1ccc(C[n+]2cc(-c3ccccc3)n3c2CCC3)cc1`, the inhibition was 63.7% (active).

Take `COc1ccc(Cn2c(-c3ccc(Cl)cc3)c[n+]3ccccc23)cc1`: the inhibition is 76.4% (active). Turning to `CC1CCN(Cc2nc(-c3ccc(Cl)cc3)no2)CC1`, the inhibition was 36% (active). In the case of `CC[n+]1c(C)n(-c2ccccc2)c2ccc(NC(C)=O)cc21`, the inhibition is 57.7% (active). The same measure for `CCCN(CCC)CC(O)COc1ccccc1C(=O)Nc1ccccc1` (stereo not given): 1.95%. The result for `Cc1cc(C)nc(S/C=C/C(=O)c2ccccc2)n1` reads 6.81%; that for `C=CCOCCN(C)C1=NS(=O)(=O)c2ccccc21`, 3.69%; that for `CNC(=O)c1csc(Cc2c(Cl)sc3ccc(Cl)cc23)n1`, -0.25%. The result for `Cc1ccc(-c2nn(-c3cccc(F)c3)cc2CNCCc2ccncc2)o1` reads 43% (active); that for `COc1ccc(NC(=O)C(CC(C)C)NS(=O)(=O)c2ccc3c(c2)CCN3C(C)=O)cc1OC` (stereo not given), 1.81%; that for `CCCCCn1c(=O)c(C(=O)OCC)c(Cl)c2ccccc21`, -3.36%. For the molecule `CCOC(=O)c1ccccc1NS(=O)(=O)c1ccc(OC)cc1`, the inhibition was 5.36%. `COc1ccc(-c2cc(C(=O)NCc3ccco3)no2)cc1OC`: the inhibition was 4.7%. For the molecule `COCCCNC(=O)Cn1cc(/C=C(\C#N)C(=O)N2CCN(c3ccccc3)CC2)c2ccccc21`, the inhibition was 2.71%.

Regarding `CCOC(=O)c1ccc(NC(=O)Cn2cnc3cc(C)c(C)cc32)cc1`, the inhibition was 58.4% (active). The result for `CCCCCCCC(=O)OC(CN1CCCCCC1)CN1CCCC1=O` (stereo not given) reads 2.21%. The result for `Cc1nnc(CN(C)Cc2cn[nH]c2-c2ccc(-c3ccccc3)cc2)o1` reads 3.87%; that for `O=C1CC(c2ccccc2)CC(O)=C1C=NCCN1CCOCC1` (stereo not given), 2.34%; that for `O=C1CCCCC1C(=O)c1ccccc1` (stereo not given), 0.06%. `Cc1nn(-c2ccc([N+](=O)[O-])cc2)c(N)c1-c1ccccc1`: the inhibition was -2.11%. The same measure for `CN1/C(=C\C(=O)c2cccnc2Cl)C(C)(C)c2ccccc21`: 5.33%; for `O=C(COC(=O)CCCNC(=O)c1ccc(Cl)cc1)Nc1cc(Cl)ccc1Cl`: 2.29%; for `COc1ccc2nc(Nc3nc4ccc(NC(C)=O)cc4s3)sc2c1`: 1.76%. With `CCOC(=O)c1ccc(NC(=S)N2CCCC2)cc1`, the inhibition is 0.86%. The result for `CCOC(=O)C1CN(S(=O)(=O)c2ccc(F)cc2)C1` reads 0.24%; that for `Cc1cc(N)n(-c2ccc(S(=O)(=O)N3CCCC3)cc2[N+](=O)[O-])n1`, 4.29%. The same measure for `COC(=O)COc1ccc(S(=O)(=O)Nc2ccc(NC(C)=O)cc2)cc1`: 3.84%.

With `COc1cc(/C=C2/C(=O)ON=C2C)ccc1OCc1cccc(F)c1`, the inhibition is 59.9% (active). The same measure for `CC(C)(C)SCCNC(=O)c1cccc([N+](=O)[O-])c1`: 5.58%; for `O=C1/C(=C\c2ccsc2)NC(=S)N1c1ccccc1`: 1.31%; for `Cc1ccc(CNC(=O)CCNC(=O)Cn2ccc3ccccc3c2=O)cc1`: 8.67%. The result for `O=C(NNC(=O)C1C2CCC(C2)C1C(=O)O)c1ccc(Cl)cc1` (stereo not given) reads 2.39%; that for `O=C(Cc1ccc2c(c1)CCCC2)Nc1ccccc1Cl`, 6.44%.

As for `Cc1ccc(C(=O)N/N=C\c2cc(Br)c(Br)o2)cn1`, the inhibition is 1.1%.

In the case of `CCOn1c(SC(C)C)nc2ccccc2c1=O`, the inhibition is 3.34%. Take `Cc1ccc(F)cc1NC(=O)Cc1nn(C)c(=O)c2ccccc12`: the inhibition was 37.3% (active). The same measure for `CSCCNCc1cn(-c2ccc(F)cc2F)nc1-c1ccccc1C`: 5.07%; for `CC1CCCCN1S(=O)(=O)c1ccc(C(=O)Nc2nnc(-c3cccs3)o2)cc1` (stereo not given): 34.1% (active). On to `COc1ccc(Cl)cc1CSc1ncn[nH]1`, for which the inhibition is -3.75%.

Regarding `Cc1ccc(NC(=O)CN(C)CC(=O)Nc2cccc(F)c2)cc1[N+](=O)[O-]`, the inhibition is 27.9% (active).

On to `CNC(=O)COc1ccc(S(=O)(=O)Nc2ccccc2)cc1`, for which the inhibition was 0.46%. The result for `Cc1ccc(/C=N/NC(=S)NC2CCCCC2)o1` reads -7.43%; that for `NS(=O)(=O)c1ccc(CNC(=O)c2cnccn2)cc1`, -6.36%; that for `O=c1c2ccccc2nc2n1C(CSCc1ccccc1)CS2` (stereo not given), 39.8% (active). The result for `CNc1nnc(-c2ccco2)s1` reads -0.97%; that for `Cn1c(-c2ccccc2)c[n+]2c1CCCCC2`, 3.67%; that for `Cc1cc(C)c(C(N)=O)c(Cl)n1`, 1.66%.

`COc1ccc(C2=NOC(C(=O)NCc3ccco3)C2)cc1OC` (stereo not given): the inhibition is 64.1% (active). Regarding `CCCOc1ccc(NC(=O)C2OC3OC(C)(C)OC3C3OC(C)(C)OC23)cc1` (stereo not given), the inhibition is 4.19%. As to `Cc1csc(NC(=O)NC2(C(F)(F)F)Oc3ccccc3O2)n1`, the inhibition was 13.6%. The same measure for `O=C(C[n+]1cc(-c2ccc(Cl)c(Cl)c2)n2c1CCC2)c1cccs1`: 10.5%; for `CCN1/C(=C/c2ccc3ccc(C)cc3[n+]2CC)Sc2ccccc21`: 87.6% (active); for `COC(=O)Nc1ccc(S(=O)(=O)N2CCN(CCN3C(=O)C4C5C=CC(C5)C4C3=O)CC2)cc1` (stereo not given): 5.02%. Turning to `C/C(=N\N1CCN(Cc2ccc(C)cc2)CC1)c1ccco1`, the inhibition was 3.54%. `CCOc1ccc(-c2n[nH]c(C)c2-c2ccccn2)c(O)c1`: the inhibition is 5.9%.

For `COc1ccc(CC(NC(C)=O)C(=O)NC2CCN(C(=O)C3CC3)CC2)cc1OC` (stereo not given), the inhibition is -2.26%. In the case of `COc1cc2c(cc1/C=C1/NC(=O)N(c3ccccc3)C1=O)OCO2`, the inhibition was 10.5%.

As to `Cc1ccc(-c2c[n+](CC(=O)Nc3ccccc3)c3n2CCC3)cc1`, the inhibition is 0.41%. The result for `CC1Cc2ccccc2N1CC(=O)Nc1ccc2c(c1)OC(F)(F)O2` (stereo not given) reads 4.14%. Take `COc1ccc(Nc2cc(=O)oc3ccccc23)cc1`: the inhibition is 50.9% (active). On to `COC(=O)CCNC(=O)c1ccc2[nH]c(C)c(C)c2c1`, for which the inhibition is 3.29%.

With `COc1ccc(C2CC(=O)Nc3cc(C)c(C)cc32)c(OC)c1OC` (stereo not given), the inhibition is 3.54%.

With `Cc1ccc(N=C2NC(=O)c3cccc([N+](=O)[O-])c32)cc1`, the inhibition was 2.95%. As for `O=C(NC(Nc1nc2ccc([N+](=O)[O-])cc2s1)(C(F)(F)F)C(F)(F)F)c1ccccc1`, the inhibition was 53.4% (active). The same measure for `Cc1cccc(NC(=O)c2sc(-c3ccccc3)nc2-c2ccc([N+](=O)[O-])cc2)c1`: 2.68%; for `c1ccc(-n2ncc3c(N4CCCC4)ncnc32)cc1`: 2.78%; for `CC1(C)CC(=O)C/C(=N\NC(=O)c2cccs2)C1`: 8.84%. The same measure for `COc1cccc(CC2(CO)CCCN(Cc3nc(-c4cccs4)oc3C)C2)c1` (stereo not given): 10.4%; for `O=C(Nc1cc(N2CCOCC2)ncn1)NC1(C(F)(F)F)Oc2ccc(Cl)cc2O1` (stereo not given): 42.3% (active); for `Cc1cc(N2CCOCC2)nc2ccc(NC(=S)N3CCN(Cc4ccccc4)CC3)cc12`: 5.21%.

For the molecule `Cc1cc(C)cc(OCC(=O)Nc2ccc(S(=O)(=O)Nc3ccccn3)cc2)c1`, the inhibition was -1.55%. For the molecule `CCNc1nc(-c2cc3ccccc3o2)cs1`, the inhibition is 3.67%. With `Cc1cc(NC(=O)Nc2ccc(Cl)cc2)n(-c2ccccc2)n1`, the inhibition was 0.47%. As to `O=C(CNCc1cccs1)Nc1cc(S(=O)(=O)N2CCCC2)ccc1Cl`, the inhibition is -6.85%. The same measure for `CC(=O)NC(=S)Nc1ccc(NC(=S)NC(=O)c2ccc([N+](=O)[O-])cc2)cc1`: -2.36%; for `Cc1ccc(C(C)C)cc1OCCN1CCCC1`: 5.38%. The result for `CCO/C=C1\C(=O)N(c2ccc(OCC)cc2)C(=O)c2ccccc21` reads 0.91%; that for `Cc1c(CCO)c(=O)n(-c2ccccc2)n1S(=O)(=O)c1ccc(F)cc1`, 41% (active); that for `CC1=C(C)CC(C(=O)NNC(=O)c2csc3c2CCC(C(C)(C)C)C3)C(C(=O)O)C1` (stereo not given), 4.65%. The result for `COc1ccccc1N1CC(C(=O)Nc2ccc(S(=O)(=O)N3CCOCC3)cc2)CC1=O` (stereo not given) reads 2.78%; that for `COc1cc2c(cc1OC)CN(C(=O)c1cc(=O)c3ccccc3o1)CC2`, 24.8%. As for `COc1cc(OC)nc(S(C)(=O)=O)n1`, the inhibition is -0.84%.
